Experimental data reported in PubChem BioAssay AID540336 (Broad Institute, 2011).
Hit rate of the full screen: of about 330,000 compounds, about 520 (0.16%) were called active. What follows is part of a selection rich in actives, with near analogues and random picks from the rest. Values without a mark were called inactive.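 The calls were made as follows: active = inhibition of at least 50% in every replicate; inconclusive = best replicate reaches 50% inhibition but some replicates fall short; inactive = the rest.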

target: Histone acetyltransferase RTT109 (Candida albicans (strain SC5314 / ATCC MYA-2876)) (UniProt Q5AAJ8); experiment: inhibitors of C. albicans Rtt109/Vps75 HAT, primary screen, biochemical, ThioGlo CoA-SH fluorescence, plate reader (AID 540336); details: purified Rtt109/Vps75, ThioGlo CoA-SH fluorescence, 4 h; at 34.9 µM; active compounds read high
Sequence (Q5AAJ8 whole entry, looked up): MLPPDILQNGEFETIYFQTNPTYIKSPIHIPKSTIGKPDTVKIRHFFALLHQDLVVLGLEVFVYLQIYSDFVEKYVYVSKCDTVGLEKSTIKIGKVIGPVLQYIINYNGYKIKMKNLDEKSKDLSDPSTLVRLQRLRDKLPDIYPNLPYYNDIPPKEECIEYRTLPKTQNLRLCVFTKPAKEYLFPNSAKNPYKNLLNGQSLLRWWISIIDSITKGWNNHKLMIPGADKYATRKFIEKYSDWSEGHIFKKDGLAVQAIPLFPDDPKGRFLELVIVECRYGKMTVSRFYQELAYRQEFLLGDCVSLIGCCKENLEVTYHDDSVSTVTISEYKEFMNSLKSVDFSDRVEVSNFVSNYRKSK

SMILES | inhibition
Oc1c(Cl)cc(Cl)c(Cl)c1Cc1c(O)c(Cl)cc(Cl)c1Cl | 70.6% (active)
COc1cc(/C=C/C(=O)OCC(=O)NC2CC2)cc(OC)c1OC | 10.9%
O=C(O)c1ccc([N+](=O)[O-])cc1Sc1ccsc1 | -13.5%
COc1ccc(CN2CC(C(=O)NCCN3CCN(c4ccccc4F)CC3)CC2=O)cc1 (stereo not given) | -11.1%
COc1ccc(/C=C2/CCCc3ccccc3C2=O)cc1 | -1.83%
CCC1([N+](=O)[O-])COC(c2ccc(C)cc2)OC1 (stereo not given) | -3.32%
COc1cc2c(cc1OC)C(C(C)C)=NC(C)(C)C2 | -260%
O=C(Nc1ccc(-c2csc(Nc3cccc(C(F)(F)F)c3)n2)cc1)c1cccc(C(F)(F)F)c1 | -6.03%
O=C(NCCCN1CCCCCC1)C1CC(=O)N(C2CCCC2)C1 (stereo not given) | 32.5%
COc1ccc(CCC(=O)Nc2ccc(Cl)c(S(=O)(=O)N3CCOCC3)c2)cc1OC | 4.5%
CC(C)C[C@H]1CN([C@@H](CC(C)C)CN2CCC[C@@H]2CN2C(=O)C(=O)NC[C@@H]2Cc2ccccc2)C(=O)C(=O)N1CCc1ccccc1 | 3.1%
CN(C)S(=O)(=O)Oc1ccccc1C(=O)Nc1ccccc1Cl | 58.3% (active)
COC(=O)c1c(NC(=O)CSc2nncs2)sc2c1CCCCC2 | -2.31%
COc1ccc(N(C(=O)c2cccnc2)S(=O)(=O)c2ccc(OC)c(OC)c2)cc1 | -7.79%
CCCSc1nc2sc3c(c2c(=O)n1-c1ccc(OC)cc1)CCN(C)C3 | 0.409%
CC1=NN(/C(=N\c2nnc(C)s2)Nc2ccccc2)[C@H](c2ccc(C)cc2)S1 | -10.9%
C=CCn1c(=O)n(C)c2c(=O)n(C)c(=O)n(C)c21 | 1.91%
O=[N+]([O-])c1ccc(C=NN=Cc2ccc([N+](=O)[O-])cc2)cc1 | -12.3%
Oc1cccc(CCc2ccccn2)c1 | -14.8%
Oc1c(CN2CCCC2)cc(COCc2ccccc2)c2cccnc12 | -7.26%
COc1ccc(CC(=O)NC(C)c2ccc(Cl)c(Cl)c2)cc1S(=O)(=O)N1CCOCC1 (stereo not given) | -2.98%
COc1cccc(/C=N/Nc2ccc(S(=O)(=O)Nc3ccccc3C(=O)O)cc2[N+](=O)[O-])c1O | 31.2%
CSCCC(NC(=O)COc1ccccc1)C(=O)OCc1ccc(Cl)cc1 (stereo not given) | -1.24%

SMILES | inhibition
COc1cccc(C=CC(=O)C=CC=Cc2ccccc2)c1 | -4.82%
N#CCSc1nc2c(c(=O)n1Cc1ccccc1)C1(CCCC1)Cc1ccccc1-2 | 8.15%
CCN(CC)CCOc1ccc2c(c1)C(=NNC(=O)c1ccccn1)c1cc(OCCN(CC)CC)ccc1-2 | 72.5% (active)
Cc1ccc(S(=O)(=O)N2CCN(C(=O)COC(=O)/C=C/c3cccc(Cl)c3)CC2)c(C)c1 | 5.03%
COc1ccc(-n2nc3c(c2NC(=O)c2ccc(N4C(=O)CCC4=O)cc2)CSC3)cc1 | 57.3% (active)
CCN(CC)S(=O)(=O)c1cccc(NC(=O)c2ccc(S(=O)(=O)N3CCCC3)cc2)c1 | -3.62%
Cc1cc(C)nc(N2CCC(C(=O)Nc3ccc4c(c3)OCCO4)CC2)n1 | 54.4% (active)
CCNC(=S)NCC | 3.05%
C=CCNC(=O)C1CC2c3ccccc3C1c1ccccc12 (stereo not given) | 50.9% (active)
CC(C=Cc1ccccc1)=NNS(=O)(=O)c1ccc([N+](=O)[O-])cc1 | -0.601%
Cc1ccc(C(=O)CNc2ccc(F)cc2)cc1 | -2.53%
Cc1ccc(S(=O)(=O)N2CCC(C(=O)N3CCCCCCC3)CC2)cc1 | 1.29%
O=C(CCN1C(=O)/C(=C/c2cccs2)SC1=S)NNC(=O)c1cccc(O)c1 | 2.35%
O=C(c1ccc2c(c1)C(=O)N(Cc1ccncc1)C2=O)N1CCN(S(=O)(=O)c2ccc(OC(F)(F)F)cc2)CC1 | 5.03%
COc1ccccc1NC(=O)CSc1nc2sc3c(c2c(=O)n1-c1ccccc1)CCN(C)C3 | 59.4% (active)
CCOC(=O)c1ccccc1NC(=O)CSc1nc2c(sc(=S)n2CC)c(=O)[nH]1 | 12.6%
CC(=O)N(c1ccc2oc(=O)sc2c1)S(=O)(=O)c1ccc(C)cc1 | 134% (active)
C=CCOC(=O)N1CCC2CC1c1cc(-c3ccc(OC)cc3)ccc12 (stereo not given) | -3.1%
Cc1cccc(-n2c(=O)c3c(C)c(C)sc3n(CC(N)=O)c2=O)c1 | -1.94%
COc1ccc(Cn2cc(CN3CCS(=O)(=O)N(Cc4ccc(-c5cccc(Cl)c5)cc4)C(C)C3=O)nn2)cc1 (stereo not given) | 11.2%
O=c1nc(NO)ccn1C1CCCO1 (stereo not given) | -2.47%
OCC1(CO)CC2(C1)CC(CO)(CO)C2 | -0.212%
Cc1ccc(C(C[N+](=O)[O-])c2c(C)cc3ccccn23)cc1 (stereo not given) | 2.3%

SMILES | inhibition
COc1ccc(-c2ccc3c(c2)[C@@H]2C[C@H](N(C)S(=O)(=O)c4ccccc4)[C@H]([C@H](C)O)C(=O)N2CC3)cc1 | -7.44%
CCOC(=O)Cc1csc(NC(=O)CSc2nc(C)cc(=O)[nH]2)n1 | 66.2% (active)
O=C(Nc1c(Br)cc2c(c1Br)Cc1cc([N+](=O)[O-])ccc1-2)C(Cl)Cl | -4.04%
CC(C)(C)OC(=O)N1CCC(C(=O)Nc2cccc(C(=O)NCCc3ccccc3)c2)CC1 | 15.4%
COc1ccc(S(=O)(=O)NC(C)C(=O)Nc2cccc([N+](=O)[O-])c2)cc1 (stereo not given) | -0.177%
Cc1ccc(S(=O)(=O)c2cc3c(=O)n4cccc(C)c4nc3n(CCc3ccccc3)c2=N)cc1C | 0.852%
CCOC(=O)Cc1csc(NC(=O)CSc2ccc(Br)cc2)n1 | 2.14%
CC(NC(=O)c1ccccc1)C(=O)OCC(=O)Nc1cccc(S(=O)(=O)N2CCCC2)c1 (stereo not given) | 9.23%
O=C(CCC(=O)N1CCN(S(=O)(=O)c2ccc(Cl)cc2)CC1)NCc1cccc(C(F)(F)F)c1 | -0.722%
COc1ccccc1NC(=S)NC(=O)C(C)C | -8.37%
CC(C(=O)NC1CCS(=O)(=O)C1)N1C(=O)/C(=C/c2ccc(Cl)cc2)SC1=S (stereo not given) | 180% (active)
CCN1CCC(O)(/C=C/c2ccc(C)cc2)C(C(=O)/C=C/c2ccc(C)cc2)C1 (stereo not given) | 3.59%
Cc1cccc(C=CC(=O)c2ccc(Cl)cc2)c1 | -3.33%
CCCCc1nnc(NC(=O)CSc2nc(C)cc(=O)[nH]2)s1 | -0.892%
COC(=O)c1ccc(CNC(=O)Cn2cc(C)c(=O)[nH]c2=O)cc1 | -6.85%
CC(=O)OCC(=O)C1(O)CCC2C3CC(C)C4=CC(=O)CCC4(C)C3C(O)CC21C (stereo not given) | -0.0615%
CCCCC(=O)NC(c1ccc(OC)c(OC)c1)c1ccc2cccnc2c1O (stereo not given) | -3.23%
C=CCN1C=C(C(=O)c2ccccc2)C(=O)CC1 | 9.46%
CCC(C)C1(C2CCCC2)NC(=O)NC1=O (stereo not given) | -0.893%
CC(C)(C)S(=O)(=O)N1Cc2cc(CO)cc(CCO)c2[C@H]1CCO | -3.04%
COc1ccccc1C(=O)c1ccccc1C(=O)c1ccccc1 | -0.662%
Cn1c(=O)[nH]c2c(c(C(=O)O)nn2C)c1=O | 7.13%
COc1ccc(/C=C/C(=O)OCC(=O)N2CCN(S(=O)(=O)c3ccc(C)cc3C)CC2)cc1OC | -12.4%

SMILES | inhibition
CC1CCN(CC(O)COc2ccc(C(=O)c3ccccc3)cc2)CC1 (stereo not given) | 0.839%
COc1cccc(-c2ccc(C#N)c(SCC(=O)NCCc3ccc(Cl)cc3)n2)c1 | 58.6% (active)
NC(=O)C1(Nc2ccccc2Cl)CCCC1 | -1.87%
O=C1OCC2=C1C(c1ccc(Cl)cc1)c1cc3c(cc1O2)OCO3 (stereo not given) | 8.44%
O=c1[nH]c2ccccc2n2c(-c3ccccc3)nnc12 | 127% (active)
COC(=O)c1c(C)oc2ccc(N(C(=O)Oc3ccccc3)S(=O)(=O)c3ccccc3)cc12 | 0.88%
CC1CN(Cc2ccco2)C(=S)N(c2ccccc2)C1=O (stereo not given) | 3.62%
NC(=O)c1ncn([C@@H]2O[C@H](CN=C3NS(=O)(=O)c4ccccc43)[C@@H](O)[C@H]2O)n1 | -1.34%
CC1C(C)N(C(=O)CCl)c2ccccc2N1C(=O)CCl (stereo not given) | -6.55%
COc1cc2c(cc1O)C(SC)=NC(C)(C)C2 | 85% (active)
O=C(NCC(=O)N1CCCC(C(F)(F)F)C1)c1ccccc1F (stereo not given) | -12.6%
COc1ccccc1NC(=O)C[n+]1ccccc1 | -9.21%
CC/C(=C\c1ccc(Cl)cc1)c1ccncc1 | -6.6%
COC(=O)C1CC2=C(CC(C)(C)CC2=O)N(c2ccccc2)C1=O (stereo not given) | -0.664%
O=C(Nc1ccccc1Cl)c1ccccc1S(=O)(=O)c1ccccc1[N+](=O)[O-] | 22.9%
CC(C)(C)C(=O)Nc1cccc(-c2ccc[nH]2)n1 | -1.5%
CC(C)[C@@H](C(=O)OCC(=O)c1ccc2c(c1)NC(=O)CO2)N1C(=O)c2ccccc2C1=O | 2.17%
Cc1cc2c(cc1C)NC1(C[C@H]3CCC(=O)N4CC[C@@H](C1)[C@@H]34)C(=NC(C)(C)CC(C)(C)C)N2 (stereo not given in full) | -1.37%
COc1cc2c(cc1OC)C(Nc1ccc(S(N)(=O)=O)cc1)=NC(C)(C)C2 | -0.292%
C/C(=N\NC(=O)Cc1ccc(Cl)cc1)c1ccccn1 | 1.88%
CCSc1nc2sc3c(c2c(=O)n1-c1ccc(C)cc1)CCN(C)C3 | 8.04%
